Laboratory results reported in the supplement of paper PMC10849652.
About 8,800 targets were measured; listed, in parts, are those with a hit and a random draw of the rest. About 0.5% of all pairs of compound and target were hits.

Legend:
Assay in all cases: log2 fold change, soluble protein after heating vs DMSO (PISA); higher = thermal stabilisation; K562 lysate, 10 uM; active = over 0.2 and 3.5 SD of the protein, either way, in both replicates (recomputed)
erlotinib = compound: C#Cc1cccc(Nc2ncnc3cc(OCCOC)c(OCCOC)cc23)c1 [erlotinib]
Summary of the method: (§1)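 Values give the log-two fold change in thermal stability against solvent controls, from duplicates. Crude K562 extract at 1 mg/mL protein, made by dounce homogenisation in PBS pH 7.4 with 1 mM MgCl2, was treated with 10 μM compound for 30 min. After 3 min heating across 48°C-58°C, aliquots were pooled, adjusted to 0.5% NP-40 at 4°C and centrifuged at 21,000xg for 90 min. The supernatant was measured by TMTpro 16plex LC-MS/MS with channel sums equalised.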

[1] = compound: C/C(=N\NC(=O)C1=CC(=CC=C1)S(=O)(=O)N2CCOCC2)/C3=C(C=CC(=C3)Cl)O
Summary of the method: as §1

[2] = compound: C1=CC(=CC=C1C2=NC3=C(N2)C=C(C=C3)C(=O)N)OC4=CC=C(C=C4)Cl
Summary of the method: as §1

[3] = compound: C1=CC2=C(C=CC(=C2)/C=C\3/C(=O)NC(=NCC4=CC=CS4)S3)N=C1
Summary of the method: as §1

[4] = compound: C1=CC2=NC=CN=C2C=C1/C=C/3\C(=O)NC(=O)S3
Summary of the method: as §1

[5] = compound: C1=CC=C(C=C1)C2=NC(=C(N2)C3=CC=NC=C3)C4=CC(=C(C=C4)Cl)O
Summary of the method: as §1

[6] = compound: C1=CC=C2C(=C1)C3=NNC4=CC=CC(=C43)C2=O
Summary of the method: as §1

[7] = compound: C1CCN(C1)C(=O)NC2=CC=CC(=C2)NC3=NC=C(C(=N3)NCCC4=CN=CN4)Br
Summary of the method: as §1

[8] = compound: C1CN(CCC1(CC2=CC=C(C=C2)Cl)N)C3=NC=NC4=C3C=CN4
Summary of the method: as §1

IRAK-1-4 Inhibitor I = compound: C1COCCN1CCN2C3=CC=CC=C3N=C2NC(=O)C4=CC(=CC=C4)[N+](=O)[O-] [IRAK-1-4 Inhibitor I]
Summary of the method: as §1

Measured: log2 fold change

PTK2 (UniProt Q05397)
UniProt Q05397, sequence (Q05397 whole entry, looked up): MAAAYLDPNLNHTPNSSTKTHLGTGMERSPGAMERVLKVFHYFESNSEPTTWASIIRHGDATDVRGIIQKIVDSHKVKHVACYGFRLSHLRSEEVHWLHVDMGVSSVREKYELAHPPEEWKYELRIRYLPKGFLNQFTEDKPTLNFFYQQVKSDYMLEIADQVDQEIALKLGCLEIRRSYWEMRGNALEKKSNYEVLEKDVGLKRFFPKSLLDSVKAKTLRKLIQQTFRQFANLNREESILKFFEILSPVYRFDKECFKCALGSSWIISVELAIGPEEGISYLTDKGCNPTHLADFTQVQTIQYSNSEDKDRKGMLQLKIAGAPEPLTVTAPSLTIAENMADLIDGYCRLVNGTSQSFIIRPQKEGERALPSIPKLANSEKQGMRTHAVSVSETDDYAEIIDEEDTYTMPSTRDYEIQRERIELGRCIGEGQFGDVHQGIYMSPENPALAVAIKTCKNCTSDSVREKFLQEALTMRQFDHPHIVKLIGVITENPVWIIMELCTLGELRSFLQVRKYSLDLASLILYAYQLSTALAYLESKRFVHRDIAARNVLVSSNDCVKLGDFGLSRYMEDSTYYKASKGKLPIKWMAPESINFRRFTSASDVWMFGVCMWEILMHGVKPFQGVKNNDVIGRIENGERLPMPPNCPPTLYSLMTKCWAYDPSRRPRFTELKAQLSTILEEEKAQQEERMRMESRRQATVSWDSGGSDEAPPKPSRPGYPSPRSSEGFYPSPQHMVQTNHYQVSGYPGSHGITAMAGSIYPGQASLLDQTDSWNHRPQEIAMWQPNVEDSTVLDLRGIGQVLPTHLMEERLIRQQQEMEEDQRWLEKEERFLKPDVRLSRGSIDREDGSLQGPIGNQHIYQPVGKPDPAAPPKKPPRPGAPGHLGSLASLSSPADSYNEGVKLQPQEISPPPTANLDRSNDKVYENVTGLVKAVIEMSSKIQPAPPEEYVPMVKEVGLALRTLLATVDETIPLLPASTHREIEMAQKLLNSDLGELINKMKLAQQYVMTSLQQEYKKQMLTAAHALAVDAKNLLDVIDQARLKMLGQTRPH
inactive: erlotinib -0.018 | [1] -0.009 | [2] 0.045 | [3] -0.031 | [4] -0.045 | [5] -0.02 | [6] 0.271 | [7] 0.32 | [8] -0.045 | IRAK-1-4 Inhibitor I 0.22

PLEKHF1 (UniProt Q96S99)
inactive: erlotinib 0.027 | [1] 0.032 | [2] -0.067 | [3] 0.006 | [4] 0.05 | [5] 0.017 | [6] -0.019 | [7] -0.032 | [8] 0.029 | IRAK-1-4 Inhibitor I -0.024

QKI (UniProt Q96PU8)
inactive: erlotinib -0.023 | [1] -0.018 | [2] -0.001 | [3] -0.005 | [4] 0.012 | [5] -0.029 | [6] 0.012 | [7] 0.005 | [8] -0.034 | IRAK-1-4 Inhibitor I 0.027

PDCD10 (UniProt Q9BUL8)
inactive: erlotinib -0.029 | [1] -0.001 | [2] -0.009 | [3] -0.049 | [4] -0.028 | [5] -0.007 | [6] 0.087 | [7] 0.035 | [8] -0.025 | IRAK-1-4 Inhibitor I -0.012

PUF60 isoform 2 (UniProt Q9UHX1)
inactive: erlotinib 0.102 | [1] -0.094 | [2] 0.083 | [3] -0.019 | [4] -0.064 | [5] -0.088 | [6] -0.005 | [7] -0.045 | [8] 0.033 | IRAK-1-4 Inhibitor I -0.011

PKP3 isoform 2 (UniProt Q9Y446)
inactive: erlotinib 0.063 | [1] -0.011 | [2] 0.042 | [3] 0.009 | [4] 0.006 | [5] -0.011 | [6] -0.02 | [7] -0.011 | [8] -0.013 | IRAK-1-4 Inhibitor I 0.015

PYCR2 (UniProt Q96C36)
inactive: erlotinib -0.013 | [1] 0.014 | [2] 0.011 | [3] -0.005 | [4] -0.013 | [5] 0.003 | [6] -0.04 | [7] 0.007 | [8] 0.01 | IRAK-1-4 Inhibitor I 0.031

PITRM1 isoform 2 (UniProt Q5JRX3)
UniProt Q5JRX3, sequence (Q5JRX3 whole entry, looked up): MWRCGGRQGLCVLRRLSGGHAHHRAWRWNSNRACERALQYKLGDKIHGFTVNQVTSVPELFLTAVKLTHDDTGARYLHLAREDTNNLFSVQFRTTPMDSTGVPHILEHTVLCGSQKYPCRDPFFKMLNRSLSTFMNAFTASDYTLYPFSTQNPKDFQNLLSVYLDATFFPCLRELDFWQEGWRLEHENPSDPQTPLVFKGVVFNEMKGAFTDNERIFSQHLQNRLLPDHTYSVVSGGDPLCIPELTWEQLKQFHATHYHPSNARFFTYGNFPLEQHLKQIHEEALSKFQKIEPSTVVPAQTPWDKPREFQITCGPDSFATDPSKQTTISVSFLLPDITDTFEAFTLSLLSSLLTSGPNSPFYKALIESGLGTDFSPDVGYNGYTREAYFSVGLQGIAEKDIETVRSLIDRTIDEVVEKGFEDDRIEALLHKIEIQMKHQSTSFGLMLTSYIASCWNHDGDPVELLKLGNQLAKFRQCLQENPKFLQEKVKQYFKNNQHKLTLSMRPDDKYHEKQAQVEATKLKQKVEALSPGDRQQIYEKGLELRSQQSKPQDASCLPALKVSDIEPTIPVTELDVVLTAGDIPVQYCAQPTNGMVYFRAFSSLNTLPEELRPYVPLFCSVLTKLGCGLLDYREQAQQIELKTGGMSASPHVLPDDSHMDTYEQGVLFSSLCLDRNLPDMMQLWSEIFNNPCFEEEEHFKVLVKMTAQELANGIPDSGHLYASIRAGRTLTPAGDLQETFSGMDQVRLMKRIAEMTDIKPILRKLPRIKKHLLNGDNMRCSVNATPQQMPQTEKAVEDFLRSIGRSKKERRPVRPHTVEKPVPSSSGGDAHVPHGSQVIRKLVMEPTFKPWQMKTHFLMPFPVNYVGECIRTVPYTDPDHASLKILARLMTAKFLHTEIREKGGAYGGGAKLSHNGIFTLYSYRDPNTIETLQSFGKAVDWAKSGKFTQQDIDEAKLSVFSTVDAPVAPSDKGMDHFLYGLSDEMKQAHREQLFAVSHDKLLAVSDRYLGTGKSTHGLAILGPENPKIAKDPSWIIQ
inactive: erlotinib -0.035 | [1] 0.011 | [2] 0.077 | [3] 0.04 | [4] -0.037 | [5] -0.025 | [6] 0.009 | [7] 0.016 | [8] 0.024 | IRAK-1-4 Inhibitor I -0.015

POC5 (UniProt Q8NA72)
inactive: erlotinib -0.022 | [1] -0.083 | [2] -0.01 | [3] 0.069 | [4] -0.025 | [5] 0.039 | [6] -0.144 | [7] 0.045 | [8] 0.043 | IRAK-1-4 Inhibitor I 0.069

PI4KA (UniProt P42356)
inactive: erlotinib 0.018 | [1] -0.014 | [2] -0.055 | [3] 0.035 | [4] 0.075 | [5] -0.028 | [6] -0.027 | [7] -0.021 | [8] 0.02 | IRAK-1-4 Inhibitor I -0.003

POLR2G (UniProt P62487)
inactive: erlotinib 0.02 | [1] 0.012 | [2] 0.044 | [3] -0.005 | [4] 0.029 | [5] 0.022 | [6] 0.036 | [7] -0.002 | [8] 0.02 | IRAK-1-4 Inhibitor I 0.03

PCBP2 isoform 8 (UniProt Q15366)
UniProt Q15366, sequence (Q15366 whole entry, looked up): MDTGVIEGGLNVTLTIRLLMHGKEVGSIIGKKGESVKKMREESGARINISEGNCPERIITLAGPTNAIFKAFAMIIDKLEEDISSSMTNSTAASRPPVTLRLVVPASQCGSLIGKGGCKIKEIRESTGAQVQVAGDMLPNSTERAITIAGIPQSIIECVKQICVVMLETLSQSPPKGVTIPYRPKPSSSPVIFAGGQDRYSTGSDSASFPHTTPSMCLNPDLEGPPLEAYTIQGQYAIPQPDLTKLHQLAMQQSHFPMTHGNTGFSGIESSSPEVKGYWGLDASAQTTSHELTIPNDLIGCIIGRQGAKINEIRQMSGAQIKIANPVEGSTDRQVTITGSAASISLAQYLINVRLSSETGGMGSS
inactive: erlotinib 0.118 | [1] -0.287 | [2] 0.024 | [3] 0.001 | [4] -0.039 | [5] 0.087 | [6] -0.041 | [7] -0.088 | [8] 0.01 | IRAK-1-4 Inhibitor I 0.018

PPP2R5C isoform 4 (UniProt Q13362)
inactive: erlotinib 0.025 | [1] -0.048 | [2] -0.054 | [3] -0.012 | [4] -0.009 | [5] 0.044 | [6] -0.01 | [7] 0.046 | [8] 0.08 | IRAK-1-4 Inhibitor I 0.002

PKN1 isoform 2 (UniProt Q16512)
inactive: erlotinib -0.014 | [1] 0.007 | [2] 0.018 | [3] -0.048 | [4] -0.042 | [5] -0.004 | [6] -0.175 | [7] -0.191 | [8] -0.203 | IRAK-1-4 Inhibitor I -0.174

PRKCSH isoform 2 (UniProt P14314)
UniProt P14314, sequence (P14314 whole entry, looked up): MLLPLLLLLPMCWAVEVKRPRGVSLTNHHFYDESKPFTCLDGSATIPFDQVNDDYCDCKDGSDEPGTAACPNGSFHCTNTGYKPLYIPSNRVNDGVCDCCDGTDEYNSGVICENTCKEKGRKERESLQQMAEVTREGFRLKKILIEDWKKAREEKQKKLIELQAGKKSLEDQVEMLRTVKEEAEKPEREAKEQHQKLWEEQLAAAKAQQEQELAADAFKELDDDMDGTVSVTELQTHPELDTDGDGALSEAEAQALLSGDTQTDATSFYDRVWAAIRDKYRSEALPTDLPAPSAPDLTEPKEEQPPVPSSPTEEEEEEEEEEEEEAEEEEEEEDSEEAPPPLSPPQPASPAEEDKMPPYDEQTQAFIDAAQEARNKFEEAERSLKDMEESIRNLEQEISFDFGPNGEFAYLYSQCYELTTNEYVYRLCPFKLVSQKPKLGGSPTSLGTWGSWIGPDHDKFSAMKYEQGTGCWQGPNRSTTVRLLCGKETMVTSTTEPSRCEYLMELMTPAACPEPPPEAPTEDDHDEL
inactive: erlotinib 0.038 | [1] -0.107 | [2] 0.084 | [3] 0.024 | [4] 0.001 | [5] -0.054 | [6] -0.011 | [7] -0.009 | [8] 0.015 | IRAK-1-4 Inhibitor I 0.001

PPP2R5C isoform 5 (UniProt Q13362)
inactive: erlotinib -0.013 | [1] -0.025 | [2] -0.009 | [3] -0.025 | [4] 0.016 | [5] -0.002 | [6] -0.039 | [7] 0.01 | [8] 0.027 | IRAK-1-4 Inhibitor I 0.013

PHKB isoform 3 (UniProt Q93100)
inactive: erlotinib -0.053 | [1] -0.049 | [2] 0 | [3] 0.044 | [4] 0.082 | [5] 0.036 | [6] 0.142 | [7] 0.038 | [8] 0.01 | IRAK-1-4 Inhibitor I 0.006

POLA1 (UniProt P09884)
inactive: erlotinib 0.009 | [1] -0.039 | [2] -0.02 | [3] -0.015 | [4] -0.036 | [5] 0.084 | [6] -0.005 | [7] -0.034 | [8] 0.015 | IRAK-1-4 Inhibitor I -0.003

PFKFB3 isoform 4 (UniProt Q16875)
inactive: erlotinib -0.006 | [1] -0.021 | [2] 0.028 | [3] -0.033 | [4] 0.011 | [5] -0.034 | [6] -0.035 | [7] 0.032 | [8] 0.002 | IRAK-1-4 Inhibitor I 0.004

PTPN2 (UniProt P17706)
inactive: erlotinib 0.028 | [1] 0.119 | [2] -0.005 | [3] 0.006 | [4] 0.019 | [5] -0.045 | [6] -0.033 | [7] 0 | [8] 0.046 | IRAK-1-4 Inhibitor I -0.017

PIM1 isoform 2 (UniProt P11309)
inactive: erlotinib 0.118 | [1] -0.106 | [2] -0.164 | [3] 0.028 | [4] 0.238 | [5] 0.123 | [6] -0.034 | [7] -0.077 | [8] 0.02 | IRAK-1-4 Inhibitor I -0.076

PFKP (UniProt Q01813)
inactive: erlotinib -0.01 | [1] -0.006 | [2] 0.019 | [3] -0.001 | [4] -0.01 | [5] 0 | [6] 0.032 | [7] 0.033 | [8] 0.031 | IRAK-1-4 Inhibitor I -0.003

PGLS (UniProt O95336)
UniProt O95336, sequence (O95336 whole entry, looked up): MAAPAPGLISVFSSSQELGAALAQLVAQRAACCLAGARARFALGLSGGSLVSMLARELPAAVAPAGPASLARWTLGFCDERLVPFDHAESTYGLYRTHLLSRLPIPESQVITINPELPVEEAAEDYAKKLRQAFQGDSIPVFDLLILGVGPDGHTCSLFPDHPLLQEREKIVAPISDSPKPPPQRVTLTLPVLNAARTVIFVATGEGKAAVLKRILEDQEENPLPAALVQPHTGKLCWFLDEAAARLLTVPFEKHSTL
inactive: erlotinib -0.019 | [1] -0.026 | [2] -0.08 | [3] -0.039 | [4] -0.039 | [5] -0.077 | [6] -0.04 | [7] -0.112 | [8] 0.025 | IRAK-1-4 Inhibitor I -0.043

PHKA1 (UniProt P46020)
inactive: erlotinib -0.011 | [1] 0.003 | [2] -0.015 | [3] 0.063 | [4] 0.078 | [5] -0.027 | [6] 0.205 | [7] 0.05 | [8] 0.026 | IRAK-1-4 Inhibitor I 0.01

PEF1 (UniProt Q9UBV8)
inactive: erlotinib -0.01 | [1] 0.012 | [2] -0.014 | [3] -0.001 | [4] -0.039 | [5] -0.012 | [6] -0.021 | [7] -0.016 | [8] 0.056 | IRAK-1-4 Inhibitor I 0.025

PIKFYVE (UniProt Q9Y2I7)
inactive: erlotinib -0.026 | [1] -0.008 | [2] -0.01 | [3] 0.005 | [4] -0.011 | [5] 0.03 | [6] -0.034 | [7] -0.039 | [8] 0.035 | IRAK-1-4 Inhibitor I -0.004

PTP4A1 (UniProt Q93096)
inactive: erlotinib -0.005 | [1] 0.01 | [2] 0.014 | [3] -0.001 | [4] -0.013 | [5] -0.022 | [6] -0.086 | [7] 0.05 | [8] -0.066 | IRAK-1-4 Inhibitor I -0.014

PLXNB2 (UniProt O15031)
UniProt O15031, sequence (O15031 whole entry, looked up): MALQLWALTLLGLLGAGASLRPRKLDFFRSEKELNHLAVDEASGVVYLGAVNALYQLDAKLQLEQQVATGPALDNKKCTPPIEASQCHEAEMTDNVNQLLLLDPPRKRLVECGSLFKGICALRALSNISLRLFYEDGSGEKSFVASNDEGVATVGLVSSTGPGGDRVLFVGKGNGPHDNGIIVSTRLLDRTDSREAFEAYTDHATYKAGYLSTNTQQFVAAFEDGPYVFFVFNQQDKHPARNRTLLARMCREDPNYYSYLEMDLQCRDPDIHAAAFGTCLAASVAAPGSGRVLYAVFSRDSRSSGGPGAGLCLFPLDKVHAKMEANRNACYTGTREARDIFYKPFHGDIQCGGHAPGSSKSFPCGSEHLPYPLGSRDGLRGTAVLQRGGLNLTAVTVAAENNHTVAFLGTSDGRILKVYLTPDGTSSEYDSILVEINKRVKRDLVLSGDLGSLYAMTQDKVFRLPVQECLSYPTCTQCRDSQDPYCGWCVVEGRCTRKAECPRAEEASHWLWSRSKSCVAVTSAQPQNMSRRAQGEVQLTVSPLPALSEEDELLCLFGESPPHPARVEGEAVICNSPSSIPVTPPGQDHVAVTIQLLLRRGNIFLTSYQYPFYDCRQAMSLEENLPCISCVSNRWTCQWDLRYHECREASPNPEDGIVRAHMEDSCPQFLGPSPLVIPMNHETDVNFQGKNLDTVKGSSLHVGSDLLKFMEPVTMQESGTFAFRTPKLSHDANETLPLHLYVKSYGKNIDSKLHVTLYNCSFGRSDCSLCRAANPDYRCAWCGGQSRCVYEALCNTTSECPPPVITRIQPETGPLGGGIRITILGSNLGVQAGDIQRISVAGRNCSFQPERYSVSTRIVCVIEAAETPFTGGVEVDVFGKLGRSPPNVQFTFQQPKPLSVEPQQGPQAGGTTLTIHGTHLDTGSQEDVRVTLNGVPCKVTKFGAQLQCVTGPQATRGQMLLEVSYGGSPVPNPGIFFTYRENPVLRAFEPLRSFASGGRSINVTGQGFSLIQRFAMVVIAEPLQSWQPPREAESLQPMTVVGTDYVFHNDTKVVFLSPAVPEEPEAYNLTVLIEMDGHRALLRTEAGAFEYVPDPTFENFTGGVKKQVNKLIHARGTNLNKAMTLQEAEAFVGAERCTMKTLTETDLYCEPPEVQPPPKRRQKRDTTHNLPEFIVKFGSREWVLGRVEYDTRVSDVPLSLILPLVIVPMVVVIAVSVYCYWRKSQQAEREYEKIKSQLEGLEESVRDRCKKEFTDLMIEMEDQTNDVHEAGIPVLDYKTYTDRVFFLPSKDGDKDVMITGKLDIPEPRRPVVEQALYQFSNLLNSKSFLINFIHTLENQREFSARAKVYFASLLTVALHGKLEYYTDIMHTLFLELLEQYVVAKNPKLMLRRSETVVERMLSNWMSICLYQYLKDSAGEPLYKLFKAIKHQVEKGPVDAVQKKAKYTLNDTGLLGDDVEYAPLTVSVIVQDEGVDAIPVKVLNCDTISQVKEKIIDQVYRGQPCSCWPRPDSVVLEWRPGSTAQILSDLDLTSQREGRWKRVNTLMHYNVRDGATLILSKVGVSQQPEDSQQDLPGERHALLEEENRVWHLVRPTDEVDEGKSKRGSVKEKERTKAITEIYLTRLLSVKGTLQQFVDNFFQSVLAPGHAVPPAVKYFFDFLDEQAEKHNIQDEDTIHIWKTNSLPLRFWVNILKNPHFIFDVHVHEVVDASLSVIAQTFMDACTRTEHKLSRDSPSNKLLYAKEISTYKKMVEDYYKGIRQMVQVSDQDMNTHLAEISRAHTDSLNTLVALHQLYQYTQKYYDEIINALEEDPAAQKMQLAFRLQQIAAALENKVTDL
inactive: erlotinib -0.014 | [1] -0.027 | [2] -0.013 | [3] -0.04 | [4] -0.037 | [5] 0.005 | [6] -0.018 | [7] -0.017 | [8] 0.049 | IRAK-1-4 Inhibitor I 0.004

PUF60 (UniProt Q9UHX1)
inactive: erlotinib 0.001 | [1] 0.003 | [2] -0.01 | [3] 0.011 | [4] -0.018 | [5] -0.018 | [6] 0.01 | [7] 0.003 | [8] 0.003 | IRAK-1-4 Inhibitor I -0.023
